TSHR agonist: TSH receptor (human) agonism | P16473 | HEK293-CNG-TSHR cells (CNG channel as cAMP sensor), membrane potential dye, cAMP | Potency, µM (titrated, usually from 57.1 µM), inactives show top-dose activation, actives largely listed as activators | hit rate 0.48% among 73,000; active = well fitted activation curve with a large enough effect in the main read-out, with a control signal flat, not every such curve was filed as active; inconclusive = small, poorly fitted or top-dose-only effect, or a change in a side signal; inactive = no such curve, though single readings can be large or run the other way; % of control where 0% means no effect;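 also: the control signal comes from parental cells without the receptor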
Target sequence (P16473 whole entry, looked up): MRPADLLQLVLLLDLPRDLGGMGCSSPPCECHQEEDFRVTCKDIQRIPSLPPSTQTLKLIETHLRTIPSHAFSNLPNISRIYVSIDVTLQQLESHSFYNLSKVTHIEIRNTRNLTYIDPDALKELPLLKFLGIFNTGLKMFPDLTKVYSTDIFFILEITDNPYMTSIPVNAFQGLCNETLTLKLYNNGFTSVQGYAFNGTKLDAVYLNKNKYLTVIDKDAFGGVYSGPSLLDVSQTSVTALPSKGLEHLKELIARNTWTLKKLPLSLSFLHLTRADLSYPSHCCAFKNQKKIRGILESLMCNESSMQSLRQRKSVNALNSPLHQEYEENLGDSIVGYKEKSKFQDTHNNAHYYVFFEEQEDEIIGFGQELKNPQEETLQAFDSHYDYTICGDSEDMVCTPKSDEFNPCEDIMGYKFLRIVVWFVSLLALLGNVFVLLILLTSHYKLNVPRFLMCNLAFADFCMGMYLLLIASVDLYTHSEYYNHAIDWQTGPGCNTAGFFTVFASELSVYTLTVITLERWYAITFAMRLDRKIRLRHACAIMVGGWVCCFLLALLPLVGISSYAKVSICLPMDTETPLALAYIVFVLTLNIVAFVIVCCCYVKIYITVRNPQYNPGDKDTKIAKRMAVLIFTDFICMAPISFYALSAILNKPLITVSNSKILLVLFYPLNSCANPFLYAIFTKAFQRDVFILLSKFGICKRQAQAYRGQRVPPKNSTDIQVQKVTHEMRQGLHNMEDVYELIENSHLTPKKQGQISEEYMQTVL
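cAMP rise detected as CNG-channel membrane depolarization by fluorescent dye (emission 590 nm), 30 min after compound, following 60 min dye loading containing 100 uM RO 20-1724 at room temperature. Cells: TSHR/CNG HEK 293, with parental CNG HEK 293 as control.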
HEK293 cAMP cs: parental HEK293 cAMP activation (counter-screen); AID 938; hit rate 2.5% among 73,000; Potency, µM (highest dose often 57.1 µM), without a hit: top-dose activation, usual class: activators; parental HEK293 CNG cAMP sensor, membrane potential fluorescence; also: % of control where 0% means no effect; nearly all actives have a fitted effect of over 55% in size
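Parental HEK 293 cells stably expressing a cAMP-gated CNG channel were loaded with membrane potential dye containing 100 uM RO 20-1724 for 60 min. Compound added for 30 min; depolarization read as fluorescence intensity at 590 nm.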
PK Bst: pyruvate kinase (B. stearothermophilus) modulation; purified pyruvate kinase, luminescence ATP production; ribose 5-phosphate activator present at AC10; Potency, µM; AID 361; hit rate 1.2% among 51,000; in the data active = potency below about 11 µM; inconclusive = mostly about 12 µM to 25 µM;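 the screen sought inhibitors and activators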;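 also: scaled between full activation by ribose 5 phosphate and full inhibition by luteolin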
ERK AVP block: blocks ERK signaling stimulated by vasopressin; hit rate 0.99% among 72,000; AID 995; Potency, µM (highest dose often 57.5 µM), inactives show at the top dose activity, negative = inhibition, most hits filed as inhibitors; HEK293-V1b, vasopressin-stimulated pERK AlphaScreen; also: % is scaled to controls: 0 for no effect and ±100 for the full control effect; nearly all actives have a fitted effect of over 55% in size
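HEK293 cells stably expressing V1b receptor, seeded overnight in 1% FBS, were treated with compounds for 30 min at 37C, then stimulated 5 min with 25 nM vasopressin; phospho-ERK read by AlphaScreen SureFire after lysis.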
FLuc inh: inhibitors of firefly luciferase | P08659 | purified firefly luciferase, luminescence, 8 min | Potency, µM (titrated, usually from 57.1 µM), for inactives: top-dose activity change, negative = inhibition, usual class: inhibitors | hit rate 2.2% among 72,000; also: % is scaled to controls: 0 for no effect and ±100 for the full control effect; nearly all actives have a fitted effect of over 40% in size
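Inhibition of light generation by firefly luciferase from ATP and luciferin was profiled with concentration-response curves per sample, ATP held at 10 uM within the enzyme's linear range. Plates were read by luminescence after an 8-minute ambient incubation.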
Tau fil binding: binders of human tau filaments; hit rate 2% among 71,000; Potency, µM (top dose mostly 57.1 µM), for inactives: top-dose activity change, negative = inhibition; P10636; recombinant tau filaments, thioflavin S fluorescence, 15 h; filaments grown with octadecylsulfate alongside compound; AID 596;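 also: % is scaled to controls: 0 for no effect and ±100 for the full control effect; actives lower thioflavin S fluorescence by blocking filaments or displacing dye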
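His-tagged recombinant human tau (exons 2, 3, 10; 1 uM final) fibrillized with 30 uM sodium octadecylsulfate, 15 h at 37 C, in pH 7.4 HEPES buffer with 10 uM thioflavine S and 5 mM DTT. Reduced ThS fluorescence (450/510 nm) marks activity.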
* hit, by the source's call; ? = inconclusive; · = no result given; [ ] = remark or other dose. This is a sample that favours compounds with a hit; in the whole collection about 7.2% have one here. Unless noted, calls follow the shape of the dose curve; as a rule, active = well fitted curve in the direction sought with a large enough effect; inconclusive = small, poorly fitted or top-dose-only effect, or another doubt; inactive = no such curve, though single readings can be large; an effect the other way counts as inactive or inconclusive. Potency is read from the fitted curve at half-maximal effect.

SMILES	TSHR agonist	HEK293 cAMP cs	PK Bst	ERK AVP block	FLuc inh	Tau fil binding
CCCCc1cc(=O)oc2cc(C)c(CN3CCCC3)c(O)c12	-9%	0%	>57	-9%	0%	20µM*
O=C1CNCCCN2CCN(CCCNCC(=O)Nc3ccc(cc3)S(=O)(=O)c3ccc(cc3)NC(=O)CNCCCN3CCN(CCCNCC(=O)Nc4ccc(cc4)S(=O)(=O)c4ccc(cc4)N1)CC3)CC2	?	?	·	·	2%[11.4 µM]	23%[11.4 µM]
Cc1ccc(C2C3=C(CC(C)(C)CC3=O)NC3=C2C(=O)CC(C)(C)C3)o1	13µM*	3%	>57	-13%	3%	2%
Cc1ccc(S(=O)(=O)N[C@H]2COC(=O)CC=C[C@@H](C)[C@H]3C=C[C@H](O)[C@@H](COC(=O)CC=C[C@H]2C)O3)cc1	-7%[11.4 µM]	-2%[11.4 µM]	·	-2%[11.5 µM]	1%[11.4 µM]	·
CCOC(=O)C1=C(C)OC(N)=C(C#N)C1C1CCCCC1 (stereo not given)	?	25µM*	·	-24%	1%	-4%
COc1ccc(C(CNC(=O)c2cc(C)oc2C)N2CCOCC2)cc1 (stereo not given)	?	?	>57	0%	2%	6%
O=C1[C@H]2[C@H]3[C@H](O)[C@H](O)C/C(=N/OC[C@@H](O)COCc4ccco4)[C@H]3CC[C@@H]2C(=O)N1C1CCCCC1	-6%[11.4 µM]	9%[11.4 µM]	·	10%[11.5 µM]	1%[11.4 µM]	·
COc1cccc(Cn2c(=O)c(C)nc3cnc(Nc4ccccc4)nc32)c1	·	16%	·	-1%	0%[11.4 µM]	40%
CCOC(=O)c1c(-c2ccc(C)o2)csc1NC(=O)CSc1nncs1	?	25µM*	>57	8%	-3%	11%
Cc1nn(Cc2ccc(C(=O)Nc3nccs3)cc2)c(C)c1Cl	5%	7%	3.1*	?	-1%	34%
O=S(=O)(Nc1ccc2c(c1)OCO2)c1cccs1	-7%	7%	>57	-18%	-2%	-11%
COc1ccccc1-c1cc(C(F)(F)F)nc(N2CCOCC2)n1	?	20µM*	>57	3%	0%	-3%
CN(C)S(=O)(=O)c1ccc(N2CCN(S(=O)(=O)c3ccc(F)cc3)CC2)c(Cl)c1	3%	17%	6.1*	-11%	2%	1%
c1csc(-c2nnc(-c3ccc(N4CCOCC4)cc3)o2)c1	1%	11%	?	7%	3.2µM*	28%
COc1ccccc1Nc1ncnc2c1cnn2-c1cccc(C)c1	·	·	·	·	-10%[25.5 µM]	·
CCCCCCCC1=Cc2ccccc2C(CC(C)=O)N1C(=O)OC (stereo not given)	?	?	·	14%[11.5 µM]	·	·
Cc1nc2ccccc2c(=O)n1NCc1cc(Br)cs1	?	16µM*	·	7%	0%	-15%
Cc1cc2c(nc1C)CCCN2C[C@H](C)O/N=C1/[C@H]2O[C@@H]2[C@@H](O)[C@H]2[C@H]1CCn1c(=O)n(-c3ccccc3)c(=O)n12	-2%[11.4 µM]	12%[11.4 µM]	·	8%[11.5 µM]	1%[11.4 µM]	·
Cc1cc(C)n(CCc2nc(-c3cc4ccccc4o3)cs2)n1	?	16µM*	>57	?	-3%	-4%
O=S(=O)(c1ccccc1)N1CCC2(CCCN(c3ccncc3)C2)CC1	?	20µM*	·	-11%	1%[11.4 µM]	22%
CNC(=O)c1c(I)c(C(=O)NCC(=O)Nc2c(I)c(C(=O)O)c(I)c(C(=O)NCCO)c2I)c(I)c(N(C)C(C)=O)c1I	20%[25.6 µM]	3%[25.6 µM]	·	-8%[25.7 µM]	0%[25.5 µM]	104%[25.6 µM]
COc1ccc2[nH]cc(CCNc3nc(-c4ccccc4OC)nc4ccccc34)c2c1	-19%	-28%	·	?	-2%[2.29 µM]	2.5µM*
O=C(CSc1nnc(-c2ccc(Br)cc2)o1)Nc1cccc2ccccc12	0.04µM*	12%	>57	1%	3%	108%
OCCCCNc1cccc2ccccc12	?	?	>57	11%	-4%	25µM*
COc1ccc(-c2nc(CSCC(=O)N3CCc4ccccc43)c(C)o2)cc1OC	5%[11.4 µM]	10%	>57	19%	6%	25%
